The results in this text go back to PubChem BioAssay (EPA / NIEHS).

In assay [1] the target is human Janus Kinase 2 (Jak2), JAK2 (gene 3717) (UniProt O60674). Nature of the assay: NVS_ENZ_hJak2: NovaScreen (NVS) Enzymatic Assay for human Janus Kinase 2 (Jak2) (AID 2283169). The method in brief:
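Cell-free recombinant human JAK2 enzyme activity assay, fluorescence/electrophoretic mobility shift read 1 h after dosing. Screened in duplicate at 25 uM, then concentration-response up to 50 uM; activity as signal loss relative to DMSO.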

Assay [2] concerns the target Mitogen-activated protein kinase 3 (Homo sapiens) (UniProt P27361). Briefly: NVS_ENZ_hMAPK3: NovaScreen (NVS) Enzymatic Assay for human Mitogen-Activated Protein Kinase 3 (MAPK 3) (AID 2283177). The essentials: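 Cell-free enzymatic assay with recombinant protein and specific substrate; fluorescence and electrophoretic mobility shift read-out 1 h after dosing. Primary screen duplicate at 25 uM; actives then run in concentration-response up to 50 uM, loss of signal versus DMSO.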

Assay [3] has as its target Glycogen synthase kinase-3 beta (Homo sapiens) (UniProt P49841). Briefly: NVS_ENZ_hGSK3b: NovaScreen (NVS) Enzymatic Assay for human Glycogen Synthase Kinase-3 beta (GSK3b) (AID 2283165). The essentials:
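Recombinant enzyme with specific fluorescent substrate, 1 h, product separated by electrophoretic mobility shift. Primary duplicate screen at 25 uM; actives (e.g. 30% inhibition) followed in singleton concentration-response to 50 uM. Signal loss fitted versus DMSO.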

In assay [4] the target is human Phosphodiesterase 4A1 (PDE4A1), PDE4A (gene 5141) (UniProt P27815). Briefly: NVS_ENZ_hPDE4A1: NovaScreen (NVS) Enzymatic Assay for human Phosphodiesterase 4A1 (PDE4A1) (AID 2283191). The essentials: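 Cell-free recombinant human PDE4A1 with fluorescent substrate; product separated by electrophoretic mobility shift, 1 h. Screened at 25 uM, then up to 50 uM in concentration-response; loss of signal fitted against DMSO.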

The target in assay [5] is human Phosphodiesterase 5 (PDE5), PDE5A (gene 8654) (UniProt O76074). Briefly: NVS_ENZ_hPDE5: NovaScreen (NVS) Enzymatic Assay for human Phosphodiesterase 5 (PDE5) (AID 2283194). The method in brief:
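Recombinant human PDE5 with specific substrate, read 1 h after dosing by fluorescence with electrophoretic mobility-shift separation of substrate and product. Initial single-concentration duplicate screen at 25 uM, actives followed in concentration series; loss of activity versus DMSO.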

For assay [6], the target named is human IkappaB Kinase alpha (IKKa), CHUK (gene 1147) (UniProt O15111). Nature of the assay: NVS_ENZ_hIKKa: NovaScreen (NVS) Enzymatic Assay for human IkappaB Kinase alpha (IKKa) (AID 2283167). The essentials:
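Cell-free recombinant human IKKa with fluorescent substrate, product separated by electrophoretic mobility shift; read 1 hour after dosing. Primary screen duplicate at 25 uM, actives then concentration-response up to 50 uM; loss of signal relative to DMSO.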

Assay [7] has as its target human MET Proto-Oncogene, Receptor Tyrosine Kinase (MET), MET (gene 4233) (UniProt P08581). Nature of the assay: NVS_ENZ_hMet: NovaScreen (NVS) Enzymatic Assay for human MET Proto-Oncogene, Receptor Tyrosine Kinase (MET) (AID 2283180). The method in brief: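 Cell-free MET kinase assay using recombinant protein and fluorescent substrate, with mobility-shift separation; read 1 h after dosing. Primary duplicate at 25 uM; actives in singleton concentration-response to 50 uM maximum. Signal loss versus DMSO.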

Assay [8] addresses human Mitogen- and Stress-activated Protein Kinase-1 (Msk1), RPS6KA5 (gene 9252) (UniProt O75582). Briefly: NVS_ENZ_hMsk1: NovaScreen (NVS) Enzymatic Assay for human Mitogen- and Stress-activated Protein Kinase-1 (Msk1) (AID 2283187). The method in brief: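 Recombinant kinase with fluorescent substrate; product separated by electrophoretic mobility shift, read 1 h after dosing. Screened in duplicate at 25 uM; hits (e.g. ≥30% inhibition) tested in concentration–response up to 50 uM. DMSO baseline.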

Assay [9] has as its target human NIMA (Never In Mitosis Gene A)-Related Kinase 2 (NEK2), NEK2 (gene 4751) (UniProt P51955). Nature of the assay: NVS_ENZ_hNEK2: NovaScreen (NVS) Enzymatic Assay for human NIMA (Never In Mitosis Gene A)-Related Kinase 2 (NEK2) (AID 2283188). The essentials: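 Cell-free NEK2 enzyme activity after 1 h exposure, read by fluorescence with electrophoretic mobility shift separating substrate and product. Primary screen in duplicate at 25 uM; actives then run as concentration series. Loss of signal versus DMSO scored.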

Assay [10] has as its target cAMP-dependent protein kinase catalytic subunit alpha (Homo sapiens) (UniProt P17612). Nature of the assay: NVS_ENZ_hPKA: NovaScreen (NVS) Enzymatic Assay for human Protein Kinase A (PKA) (AID 2283192). The method in brief: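 Recombinant human PKA with specific fluorescent substrate, product separated by electrophoretic mobility shift, read 1 h after dosing. Primary screen at 25 uM in duplicate; actives then run in concentration-response up to 50 uM, activity relative to DMSO.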

The target in assay [11] is human c-Jun N-terminal Kinases (JNK2), MAPK9 (gene 5601) (UniProt P45984). Nature of the assay: NVS_ENZ_hJNK2: NovaScreen (NVS) Enzymatic Assay for human c-Jun N-terminal Kinases (JNK2) (AID 2283171). The essentials:
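Cell-free recombinant human JNK2 activity assay; fluorescent substrate and product separated by electrophoretic mobility shift, read 1 h after dosing. Primary duplicate screen at 25 uM; actives run in concentration-response up to 50 uM, relative to DMSO.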

The target in assay [12] is human Matrix Metalloproteinase-7 (MMP7), MMP7 (gene 4316) (UniProt P09237). Nature of the assay: NVS_ENZ_hMMP7: NovaScreen (NVS) Enzymatic Assay for human Matrix Metalloproteinase-7 (MMP7) (AID 2283183). The essentials:
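Cell-free fluorescence enzymatic assay read 1 h after compound addition, activity loss analyzed against DMSO. Primary duplicate testing at 25 uM; compounds meeting threshold rerun in singleton concentration-response up to 50 uM.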

Assay [13] deals with human MAP Kinase-Activated Protein Kinase 2 (MAPKAPK2), MAPKAPK2 (gene 9261) (UniProt P49137). Briefly: NVS_ENZ_hMAPKAPK2: NovaScreen (NVS) Enzymatic Assay for human MAP Kinase-Activated Protein Kinase 2 (MAPKAPK2) (AID 2283178). The method in brief:
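Cell-free recombinant human MAPKAPK2 activity measured by fluorescence with electrophoretic mobility shift separation of substrate and product, 1 hr after dosing. Loss of signal versus DMSO; primary screen at 25 uM, concentration-response up to 50 uM.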

Assay [14] deals with human p21 Activated Kinase 4 (PAK4), PAK4 (gene 10298) (UniProt O96013). Briefly: NVS_ENZ_hPAK4: NovaScreen (NVS) Enzymatic Assay for human p21 Activated Kinase 4 (PAK4) (AID 2283189). The essentials:
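Cell-free recombinant human PAK4 activity assay; fluorescent substrate and product separated by electrophoretic mobility shift, read 1 h after dosing. Initially tested in duplicate at 25 uM, relative to DMSO baseline.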

Inconclusive results are not listed. Activity calls are given as the source filed them. How the source made its calls: active means hit-call score of the fitted dose curve at least 0.9, where 1 is the maximum; inconclusive means response in the unintended direction; inactive means score below 0.9.

Sequence of human Janus Kinase 2 (Jak2), JAK2 (gene 3717) (O60674 whole entry, looked up): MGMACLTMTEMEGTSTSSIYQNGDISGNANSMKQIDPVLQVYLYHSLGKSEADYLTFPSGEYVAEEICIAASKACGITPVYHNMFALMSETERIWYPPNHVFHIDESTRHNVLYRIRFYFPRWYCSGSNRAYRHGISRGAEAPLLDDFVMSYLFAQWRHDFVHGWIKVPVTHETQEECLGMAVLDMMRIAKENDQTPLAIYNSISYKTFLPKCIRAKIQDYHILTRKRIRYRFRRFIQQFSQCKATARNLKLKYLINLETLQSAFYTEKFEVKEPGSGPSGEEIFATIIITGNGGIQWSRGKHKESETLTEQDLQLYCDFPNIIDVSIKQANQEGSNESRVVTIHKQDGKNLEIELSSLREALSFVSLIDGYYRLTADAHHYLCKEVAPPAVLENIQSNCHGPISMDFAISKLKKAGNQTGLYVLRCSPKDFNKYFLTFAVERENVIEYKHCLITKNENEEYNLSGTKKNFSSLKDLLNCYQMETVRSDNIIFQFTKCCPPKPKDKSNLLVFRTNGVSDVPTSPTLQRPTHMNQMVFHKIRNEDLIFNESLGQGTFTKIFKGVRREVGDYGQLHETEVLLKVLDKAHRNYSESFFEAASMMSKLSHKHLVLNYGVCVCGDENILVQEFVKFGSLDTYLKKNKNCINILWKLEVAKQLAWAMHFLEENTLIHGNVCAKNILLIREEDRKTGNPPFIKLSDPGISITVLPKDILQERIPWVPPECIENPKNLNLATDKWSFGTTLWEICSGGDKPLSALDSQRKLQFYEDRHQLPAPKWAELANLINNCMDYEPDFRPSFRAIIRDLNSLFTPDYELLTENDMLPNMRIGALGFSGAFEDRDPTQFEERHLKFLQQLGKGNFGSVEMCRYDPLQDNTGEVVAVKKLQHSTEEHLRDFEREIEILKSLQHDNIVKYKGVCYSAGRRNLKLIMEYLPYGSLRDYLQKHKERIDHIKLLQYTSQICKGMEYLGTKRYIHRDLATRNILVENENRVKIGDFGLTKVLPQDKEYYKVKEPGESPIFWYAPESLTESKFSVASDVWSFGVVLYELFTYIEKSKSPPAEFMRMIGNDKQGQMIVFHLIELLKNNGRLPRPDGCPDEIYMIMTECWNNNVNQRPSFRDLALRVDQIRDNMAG
Sequence of human Phosphodiesterase 4A1 (PDE4A1), PDE4A (gene 5141) (P27815 whole entry, looked up): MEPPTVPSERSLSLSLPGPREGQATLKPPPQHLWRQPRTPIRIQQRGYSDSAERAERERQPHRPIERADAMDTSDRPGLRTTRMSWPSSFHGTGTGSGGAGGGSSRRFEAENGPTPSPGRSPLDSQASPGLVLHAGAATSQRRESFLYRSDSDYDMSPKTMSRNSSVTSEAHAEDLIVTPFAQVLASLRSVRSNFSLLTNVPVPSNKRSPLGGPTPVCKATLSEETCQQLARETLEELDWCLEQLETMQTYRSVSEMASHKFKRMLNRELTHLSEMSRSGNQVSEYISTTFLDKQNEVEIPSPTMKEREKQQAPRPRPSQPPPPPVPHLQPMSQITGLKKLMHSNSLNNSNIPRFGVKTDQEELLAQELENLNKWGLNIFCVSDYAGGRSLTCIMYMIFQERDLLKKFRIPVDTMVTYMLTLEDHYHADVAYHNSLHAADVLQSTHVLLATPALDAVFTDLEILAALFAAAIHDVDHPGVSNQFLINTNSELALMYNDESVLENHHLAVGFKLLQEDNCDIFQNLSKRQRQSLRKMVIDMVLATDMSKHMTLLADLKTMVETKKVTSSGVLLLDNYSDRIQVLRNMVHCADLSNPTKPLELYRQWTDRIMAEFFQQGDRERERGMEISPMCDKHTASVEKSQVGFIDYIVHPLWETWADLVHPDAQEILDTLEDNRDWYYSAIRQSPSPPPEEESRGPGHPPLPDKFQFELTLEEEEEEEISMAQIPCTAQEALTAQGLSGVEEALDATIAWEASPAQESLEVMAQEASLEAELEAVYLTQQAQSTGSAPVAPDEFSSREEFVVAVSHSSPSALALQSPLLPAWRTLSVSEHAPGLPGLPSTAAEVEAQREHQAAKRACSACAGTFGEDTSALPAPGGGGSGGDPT
Sequence of Mitogen-activated protein kinase 3 (Homo sapiens) (P27361 whole entry, looked up): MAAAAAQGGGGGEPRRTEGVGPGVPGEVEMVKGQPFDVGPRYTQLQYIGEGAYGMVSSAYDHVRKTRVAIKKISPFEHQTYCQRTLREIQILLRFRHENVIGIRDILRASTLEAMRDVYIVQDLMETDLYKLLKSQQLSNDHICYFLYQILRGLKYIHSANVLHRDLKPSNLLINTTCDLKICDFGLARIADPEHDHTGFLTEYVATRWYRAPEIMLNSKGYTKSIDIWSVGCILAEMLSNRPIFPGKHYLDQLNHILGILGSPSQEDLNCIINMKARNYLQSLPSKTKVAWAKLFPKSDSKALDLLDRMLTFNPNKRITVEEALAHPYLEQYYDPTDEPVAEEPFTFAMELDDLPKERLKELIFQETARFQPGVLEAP
Sequence of human MET Proto-Oncogene, Receptor Tyrosine Kinase (MET), MET (gene 4233) (P08581 whole entry, looked up): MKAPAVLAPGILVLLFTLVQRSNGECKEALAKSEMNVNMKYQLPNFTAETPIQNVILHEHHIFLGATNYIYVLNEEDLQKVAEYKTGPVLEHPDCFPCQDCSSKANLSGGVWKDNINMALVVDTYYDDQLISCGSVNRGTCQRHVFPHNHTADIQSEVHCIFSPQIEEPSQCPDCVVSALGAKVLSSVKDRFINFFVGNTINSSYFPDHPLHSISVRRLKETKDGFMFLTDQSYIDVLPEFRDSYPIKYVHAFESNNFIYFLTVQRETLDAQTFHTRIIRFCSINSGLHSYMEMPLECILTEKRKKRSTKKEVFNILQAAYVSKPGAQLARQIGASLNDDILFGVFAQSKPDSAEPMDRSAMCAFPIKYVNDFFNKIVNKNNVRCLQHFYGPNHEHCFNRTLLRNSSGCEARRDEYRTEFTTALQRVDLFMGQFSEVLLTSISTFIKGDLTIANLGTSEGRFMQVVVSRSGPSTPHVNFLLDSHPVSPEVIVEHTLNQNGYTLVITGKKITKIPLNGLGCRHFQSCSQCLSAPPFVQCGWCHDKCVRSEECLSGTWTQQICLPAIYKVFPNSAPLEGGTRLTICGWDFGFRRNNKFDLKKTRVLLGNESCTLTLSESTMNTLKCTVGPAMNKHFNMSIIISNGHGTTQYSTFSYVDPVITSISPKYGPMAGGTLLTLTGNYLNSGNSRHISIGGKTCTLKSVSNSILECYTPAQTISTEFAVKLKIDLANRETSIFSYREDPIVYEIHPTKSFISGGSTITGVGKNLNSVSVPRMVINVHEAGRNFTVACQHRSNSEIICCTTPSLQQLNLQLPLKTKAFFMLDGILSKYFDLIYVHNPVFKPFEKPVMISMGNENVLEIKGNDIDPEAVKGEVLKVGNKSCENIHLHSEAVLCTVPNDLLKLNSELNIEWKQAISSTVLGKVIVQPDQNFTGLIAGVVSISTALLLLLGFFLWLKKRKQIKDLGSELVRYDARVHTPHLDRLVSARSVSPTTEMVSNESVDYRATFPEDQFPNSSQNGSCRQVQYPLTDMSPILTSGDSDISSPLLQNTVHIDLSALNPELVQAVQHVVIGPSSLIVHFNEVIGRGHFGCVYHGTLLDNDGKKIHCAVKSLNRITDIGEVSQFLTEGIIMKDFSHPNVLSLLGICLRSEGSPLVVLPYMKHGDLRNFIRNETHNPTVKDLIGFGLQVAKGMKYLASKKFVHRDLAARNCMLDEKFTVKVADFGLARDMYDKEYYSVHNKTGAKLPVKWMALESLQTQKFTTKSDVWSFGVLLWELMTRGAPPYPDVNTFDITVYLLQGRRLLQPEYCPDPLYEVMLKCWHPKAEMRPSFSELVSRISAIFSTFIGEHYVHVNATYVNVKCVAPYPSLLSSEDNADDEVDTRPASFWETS
Sequence of Glycogen synthase kinase-3 beta (Homo sapiens) (P49841 whole entry, looked up): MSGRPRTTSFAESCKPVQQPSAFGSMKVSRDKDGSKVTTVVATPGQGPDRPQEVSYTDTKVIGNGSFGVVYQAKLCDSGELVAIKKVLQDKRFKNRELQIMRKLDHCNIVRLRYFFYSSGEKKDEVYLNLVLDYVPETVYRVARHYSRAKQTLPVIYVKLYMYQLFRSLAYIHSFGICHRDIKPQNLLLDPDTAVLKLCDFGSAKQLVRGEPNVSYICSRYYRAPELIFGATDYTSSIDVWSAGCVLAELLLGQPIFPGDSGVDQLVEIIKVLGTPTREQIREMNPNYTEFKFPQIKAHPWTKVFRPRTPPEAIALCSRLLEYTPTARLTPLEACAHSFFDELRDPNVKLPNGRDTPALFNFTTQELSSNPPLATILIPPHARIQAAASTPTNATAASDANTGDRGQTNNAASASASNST
Sequence of human Mitogen- and Stress-activated Protein Kinase-1 (Msk1), RPS6KA5 (gene 9252) (O75582 whole entry, looked up): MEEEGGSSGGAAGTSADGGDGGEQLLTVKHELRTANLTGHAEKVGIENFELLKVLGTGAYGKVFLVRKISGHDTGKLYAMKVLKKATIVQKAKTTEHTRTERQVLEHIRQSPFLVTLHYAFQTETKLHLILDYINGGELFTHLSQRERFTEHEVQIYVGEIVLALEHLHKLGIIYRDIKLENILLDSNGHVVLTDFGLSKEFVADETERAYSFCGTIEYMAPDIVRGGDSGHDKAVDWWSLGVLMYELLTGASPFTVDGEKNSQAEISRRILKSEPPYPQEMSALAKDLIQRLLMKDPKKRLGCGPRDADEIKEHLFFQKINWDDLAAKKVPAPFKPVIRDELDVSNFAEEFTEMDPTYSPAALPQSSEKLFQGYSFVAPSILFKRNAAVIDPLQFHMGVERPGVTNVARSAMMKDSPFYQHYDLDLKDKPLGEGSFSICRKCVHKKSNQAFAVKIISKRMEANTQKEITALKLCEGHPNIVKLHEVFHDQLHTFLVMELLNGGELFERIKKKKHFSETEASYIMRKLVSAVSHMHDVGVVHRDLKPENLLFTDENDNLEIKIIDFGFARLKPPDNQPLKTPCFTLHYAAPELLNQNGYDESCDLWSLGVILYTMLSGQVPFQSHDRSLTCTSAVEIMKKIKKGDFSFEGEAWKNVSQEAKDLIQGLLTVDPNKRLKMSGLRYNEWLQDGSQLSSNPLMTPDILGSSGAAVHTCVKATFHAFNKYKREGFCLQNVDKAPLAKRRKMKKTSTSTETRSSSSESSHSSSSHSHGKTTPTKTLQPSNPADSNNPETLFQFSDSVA

Regarding `Clc1ccc(C(c2ccccc2Cl)C(Cl)(Cl)Cl)cc1` (configuration not stated), in [1], the outcome was inactive.
For `CC#Cc1cc(C)nc(Nc2ccccc2)n1`, in [2], the compound was called inactive.
`C=CC(N)=O`: in [3], the outcome was inactive.
Take `Cc1ccccc1O`: the compound was called inactive in assay [3].
For orientation: AC50 means the concentration at which the activity in the assay is half-maximal. Take `Cc1cc2c3c(c1)C(c1ccccc1)=N[C@@H](NC(=O)c1ccncc1)C(=O)N3CC2`: the outcome in assay [1] was inactive. Moreover, the AC50 is 1.36 µM (active) in [4] and 3.87 µM (active) in [5].
Consider `O=C(O)C(F)(F)C(F)(F)C(F)(F)C(F)(F)C(F)(F)C(F)(F)C(F)(F)C(F)(F)F`, for which the result in [3], in [6], in assay [7], in [8], in assay [10] and in assay [5] was inactive. Further, in assay [9], the AC50 was 40.7 µM (active).
Regarding `CCCN(CCC)N=O`, the compound was classed as inactive in assay [3], in [4] and in assay [5].
As to `O=C(O)C(F)(F)C(F)(F)C(F)(F)C(F)(F)C(F)(F)F`, the result in assay [1], in [11] and in [12] was inactive.
Regarding `COc1ccc(O)c(C(C)(C)C)c1`, the compound was called inactive in assay [3].
Same read-out and setting: the result for `C1CC2OC2CC1C1CO1` (configuration not stated) reads “inactive”; that for `O=C(NC(=O)c1cc(F)c(F)cc1Cl)Nc1cc(F)ccc1N1CCC(C(=O)O)CC1`, “inactive”.
As to `Cc1cccc([N+](=O)[O-])c1`, the call in assay [2] was inactive.
As to `Cc1ccc(O)c(C)c1`, the result in assay [3] and in assay [7] was inactive. The concentration at half-maximal activity (AC50) in assay [5] was 37.4 µM (active).
With `Clc1ccc(Cl)cc1`, in [3], the result was inactive.
As to `CC1=C2C[C@H]3[C@@H](CC=C4C[C@@H](O)CC[C@@]43C)[C@@H]2CC[C@]12O[C@@H]1C[C@H](C)CN[C@H]1[C@H]2C`, the call in assay [3], in [11], in assay [2], in assay [13], in assay [7] and in [14] was inactive. Moreover, the outcome in assay [4] and in [10] was inactive. Besides, the AC50 in assay [8] was 19 µM (active).
